Experimental data taken from PubChem BioAssay.
Several values for one entry are separate records, joined by “and”; a condition that tells them apart may be missing. Identical values can stand only once. Peptide text beside a SMILES is read from it. * marks the point of attachment. CH2Cl = ClC*

Assay: viability loss with induced miR-34 in A549 – imaging, A549 dox-inducible miR-34, nuclei and caspase counts, primary screen (AID 1347080); further: test concentration not given here
Conditions: A549 miR-34 inducible, Hoechst nuclei count, 48 h; measured here: total cells with miR-34 induction; stronger effect = lower value

Point of comparison: CCCCC/C=C\C/C=C\C/C=C\C/C=C\CCCC(=O)OCCN, cell count 5780. Against it:
- CCCCCCCC/C=C\CCCCCCCC(=O)Nc1ccccc1 — higher, 6190
- CCCCC/C=C\C/C=C\C/C=C\C/C=C\CCCC(=O)N[C@@H](C)CO — higher, 6190
- C=C1[C@@H](C)[C@H]2[C@H](Cc3ccccc3)NC(=O)[C@]23OC(=O)/C=C/[C@H](O)CCC[C@@H](C)C/C=C/[C@H]3[C@@H]1O — lower, 1220
- CCCCC/C=C\C/C=C\C/C=C\C/C=C\CCCC(=O)N(C)C — lower, 5340
- COc1cc(CNC(=O)CCCCCCC(C)C)c(I)cc1O — lower, 5730
- CCCCCC(/C=C/C=O)OO (stereo not given) — the same, 5780
- CCCCC/C=C\C/C=C\C/C=C\C/C=C\CCCC(=O)NCCCC(=O)O — lower, 5500
- N#CC(C#N)=NNc1ccc(OC(F)(F)F)cc1 — lower, 1180
- CCNC(=O)[C@H]1O[C@@H](n2cnc3c(N)ncnc32)[C@@H](O)C1O (stereo not given in full) — higher, 6150
- C=C1[C@@H](O)[C@@H]2O[C@@]3(CCC2O[C@@H]1[C@@H](O)C[C@H](C)C1O[C@@]2(CCCCO2)CC[C@H]1C)CC[C@H](/C=C/[C@@H](C)[C@@H]1CC(C)=C[C@@]2(O[C@H](C[C@@](C)(O)C(=O)O)CC[C@H]2O)O1)O3 (stereo not given in full) — lower, 423
- C/C1=C/C(=O)O[C@@H]2C[C@@H](CC[C@H](C)/C=C\CC1)O[C@@](O)([C@@H]1CSC(=O)N1)C2 — lower, 1070
- CCCCCCCCCCCCCCCC(=O)OC[C@H](COP(=O)([O-])OCC[N+](C)(C)C)OC(=O)CCCC=O — lower, 5310
- C=C(C)[C@@H]1CCC(C)=C[C@H]1c1c(OC)cc(CCCCC)cc1OC — lower, 5760
- CCCC[C@@H](C)[C@@H](OC(=O)C[C@@H](CC(=O)O)C(=O)O)[C@H](C[C@@H](C)C[C@H](O)CCCC[C@@H](O)C[C@H](O)[C@H](C)N)OC(=O)C[C@H](CC(=O)O)C(=O)O — lower, 5520
- CCCCC/C=C\C/C=C\C/C=C\C/C=C\CCCC(=O)N[C@H](C)COP(=O)(O)O — lower, 5610
- CCCCC/C=C\C/C=C\C/C=C\C/C=C\CCCC(=O)Nc1ccc([N+](=O)[O-])cc1 — higher, 5860
- Clc1ccc(C2CC3CCC2N3)cn1 (stereo not given) — higher, 6010
- C[C@H](N)C(=O)N[C@@H](C)C(=O)N[C@@H](Cc1ccccc1)C(=O)CCl (H-Ala-Ala-Phe-CH2Cl) — lower, 2970
- CCCC(=O)N[C@H]1CCOC1=O — higher, 6040
- COC[C@H]1OC(=O)c2coc3c2[C@@]1(C)C1=C(C3=O)[C@@H]2CCC(=O)[C@@]2(C)C[C@H]1OC(C)=O — lower, 1550
- CCCCC/C=C\C/C=C\C/C=C\C/C=C\CCCC(=O)NCCS(=O)(=O)O — lower, 5500
- CC1OC(O[C@H]2C[C@@H](O)[C@]3(CO)[C@H]4[C@H](O)C[C@]5(C)[C@@H](C6=CC(=O)OC6)CC[C@]5(O)[C@@H]4CC[C@]3(O)C2)C(O)C(O)C1O (stereo not given in full) — lower, 286
- CNCCCCCCN(C)N(O)N=O — higher, 6040
- C[C@H](CCC(=O)O)C[C@H](C)C[C@H](C)C(=O)/C=C(\O)[C@H](C)C[C@H](C)C/C=C/[C@@H](C)[C@@H](O)[C@@H](C)[C@@H](O)C[C@@H]1CC[C@@](C)([C@H]2CC[C@@](C)([C@@H](C)O)O2)O1 — lower, 621
- CCCCC/C=C\C/C=C\C/C=C\C/C=C\CCCC(=O)O[C@H](COC(=O)CCCCCCCCCCCCCCCCC)COP(=O)([O-])OCC[N+](C)(C)C — lower, 5220
- CC(C)(O)[C@H]1O[C@H]2CC[C@@]3(C)[C@@](O)(CC[C@H]4Cc5c([nH]c6ccccc56)[C@@]43C)C2=CC1=O — lower, 3780
- COC(C/C=C/C=C/CC/C=C\CC(C)/C=C\C(=C/C(=O)O)CC(=O)O)/C(C)=C\C=C(/C)C(=O)O (stereo not given) — lower, 5720
- CCCCCC(=O)N[C@H]1CCOC1=O — lower, 5400
- CCCCCCC(C)(C)c1cc(OC)c2c(c1)OC(C)(C)[C@@H]1CC=C(C)C[C@@H]21 — higher, 6970
- CCCCC/C=C\C/C=C\C/C=C\C/C=C\CCCC(=O)NCc1ccoc1 — lower, 5700
- CCOC(=O)CN1C(=O)CC(C[C@@H](O)C2C[C@@H](C)C[C@H](C)C2=O)CC1=O (stereo not given in full) — lower, 4960
- CC1(O)C[C@@]23C[C@@H](O)[C@@]4(O)[C@@H](C[C@H](O)C4(C)C)[C@](C)(O)[C@@H]2CCC1[C@H]3O (stereo not given in full) — higher, 6010
- CO/C1=C\C(C)=C\[C@@H](C)[C@@H](O)[C@@H](C)C/C(C)=C/C=C/[C@H](OC)[C@@H]([C@@H](C)[C@@H](O)[C@H](C)[C@@]2(O)C[C@@H](O)[C@H](C)[C@@H](C(C)C)O2)OC1=O — lower, 2990
- COC[C@H]([C@@H](O)[C@@H](O)C(=O)NCC[C@@H](C)c1nc(/C=C/C[C@H]2OC3(C[C@H](O)[C@H]2C)OC([C@@H](C[C@@H](O)[C@@H](C)[C@@H](O)[C@@H](C)/C=C(C)/C(C)=C/C=C/C(C)=C\C#N)OC)[C@@H](OP(=O)(O)O)C3(C)C)co1)N(C)C (stereo not given in full) — lower, 250
- C=C(C)[C@H]1O[C@H]2CC[C@@]3(C)[C@@](O)(CC[C@H]4[C@@H]5OC(C)(C)[C@H]6C[C@@H]7C(=C)Cc8c(Cl)cc9[nH]c(c5c9c8[C@@]76O)[C@@]43C)[C@]23O[C@@H]3[C@H]1O — lower, 1060
- CCCCC/C=C\C/C=C\C/C=C\C/C=C\CCCC(=O)NC1CC1 — higher, 5860
- O=C(CCC/C=C\C[C@@H]1[C@@H](/C=C/[C@@H](O)COc2cccc(C(F)(F)F)c2)[C@H](O)C[C@@H]1O)NC(CO)CO — lower, 5260

In the case of Cc1cc(C(C#N)c2ccc(Cl)cc2)c(Cl)cc1NC(=O)c1cc(I)cc(I)c1O (stereo not given), the cell count is reported as 8250 and 7900 and 8930.
With N[C@H]1C[C@@H]1c1ccccc1 the cell count was 9050.
